# Measurements from publication PMC9838217, “Structure of SALL4 zinc finger domain reveals link between AT-rich DNA binding and Okihiro syndrome”.
# Where a chain is given by its changes, count along the chain named.
# Legend:
# Experiment in all cases: HT-SELEX; high values mean tight binding
# Settings in all cases: protein: recombinant; vector His6-GST; dsDNA, one strand shown
# SALL4 ZFC4 WT (HT-SELEX) = target: T1, SALL4 ZFC4 WT (HT-SELEX) (Mus musculus, UniProt Q8BX22 870-940)
# T1 sequence: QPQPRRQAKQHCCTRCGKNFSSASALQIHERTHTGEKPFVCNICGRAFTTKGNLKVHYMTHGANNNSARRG
# Summary of the method: (§1)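 DNA from a random library (1.5 µg in the first cycle, 200 ng afterwards) was incubated with purified recombinant mouse SALL4 zinc finger cluster 4, residues 870–940 (1 µg), for 10 min at room temperature in 100 µl buffer: 10 mM Tris–HCl pH 7.5, 50 mM NaCl, poly(dI-dC), DTT. Bound complexes were pulled down on Ni2+ beads, washed and PCR-amplified, and the selection was repeated for up to 6 cycles in triplicate. MiSeq reads were scanned for 6-mers, and binding signal is each canonical k-mer's read fraction as fold change over the initial random library.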
# [1] = target: T2, SALL4 ZFC4 R900W (HT-SELEX) (Mus musculus, UniProt Q8BX22 870-940, R900W)
# T2 sequence: T1 sequence with R31W
# Summary of the method: as §1
# [2] = target: T3, SALL4 ZFC4 G921D (HT-SELEX) (Mus musculus, UniProt Q8BX22 870-940, G921D)
# T3 sequence: T1 sequence with G52D
# Summary of the method: as §1
Sequence,binding signal (SALL4 ZFC4 WT (HT-SELEX)) [fold-change vs cycle 0],binding signal [1] [fold-change vs cycle 0],binding signal [2] [fold-change vs cycle 0]
AAGAAC,1.29 ± 0.0399,1.49 ± 0.0657,1.38 ± 0.123
TGACAA,1.16 ± 0.0336,1.29 ± 0.0235,1.26 ± 0.0515
GACGGA,0.372 ± 0.0168,0.427 ± 0.0141,0.545 ± 0.0666
CTGCTA,0.699 ± 0.028,0.757 ± 0.0335,0.816 ± 0.0523
AATCAC,1.31 ± 0.0497,1.46 ± 0.03,1.42 ± 0.0791
TATATA,5.68 ± 0.781,2.55 ± 0.233,2.17 ± 0.291
GGAGAC,0.471 ± 0.0075,0.574 ± 0.0262,0.671 ± 0.0455
GTCTCA,0.736 ± 0.016,0.879 ± 0.00912,0.938 ± 0.0386
AGCTAA,1.15 ± 0.044,1.26 ± 0.0399,1.27 ± 0.0601
AAGTCG,0.537 ± 0.0353,0.634 ± 0.0134,0.747 ± 0.0488
AGAAAA,1.83 ± 0.0887,1.85 ± 0.0773,1.63 ± 0.11
AGCTAT,1.19 ± 0.0625,1.26 ± 0.0563,1.27 ± 0.0842
GATGAC,0.865 ± 0.0236,0.962 ± 0.0544,1.01 ± 0.0406
CCAAAG,0.69 ± 0.0265,0.801 ± 0.0292,0.848 ± 0.0204
ACCGGT,0.368 ± 0.0353,0.438 ± 0.0164,0.518 ± 0.0665
AATGCT,1.15 ± 0.0126,1.19 ± 0.0201,1.225 ± 0.011
GTCTTA,1.27 ± 0.0474,1.39 ± 0.0618,1.35 ± 0.0901
ATCTTA,2.21 ± 0.106,2.19 ± 0.133,1.92 ± 0.224
ACTGAC,0.782 ± 0.026,0.909 ± 0.0341,0.934 ± 0.016
CAAACA,1.04 ± 0.0367,1.17 ± 0.0357,1.18 ± 0.0394

Sequence,binding signal (SALL4 ZFC4 WT (HT-SELEX)) [fold-change vs cycle 0],binding signal [1] [fold-change vs cycle 0],binding signal [2] [fold-change vs cycle 0]
CGGTAC,0.362 ± 0.0117,0.437 ± 0.0232,0.552 ± 0.049
ACTATC,1.35 ± 0.0436,1.45 ± 0.0712,1.39 ± 0.1
AACTCG,0.7 ± 0.0308,0.798 ± 0.00905,0.871 ± 0.024
AAAGGA,1.36 ± 0.0473,1.57 ± 0.109,1.44 ± 0.105
AAGCGT,0.524 ± 0.0507,0.607 ± 0.0218,0.726 ± 0.0141
GCCTTA,0.573 ± 0.0273,0.685 ± 0.0271,0.783 ± 0.0268
AGAGTC,0.786 ± 0.0201,0.925 ± 0.0489,0.995 ± 0.0509
CCCGAA,0.314 ± 0.0034,0.403 ± 0.0174,0.512 ± 0.0767
ACTTCG,0.679 ± 0.0273,0.7885 ± 0.004,0.854 ± 0.0495
GCTGAA,0.582 ± 0.0146,0.67 ± 0.0322,0.774 ± 0.0356
TCAGCA,0.676 ± 0.0405,0.74 ± 0.0606,0.841 ± 0.0603
CACGTC,0.427 ± 0.0304,0.52 ± 0.0494,0.633 ± 0.0372
CATCCG,0.395 ± 0.00447,0.448 ± 0.0185,0.567 ± 0.0534
GGGAGA,0.48 ± 0.0185,0.566 ± 0.0484,0.638 ± 0.033
GGGTAC,0.482 ± 0.0239,0.556 ± 0.011,0.641 ± 0.0594
AATGAA,2.19 ± 0.104,2.17 ± 0.105,1.89 ± 0.135
CCTCAC,0.47 ± 0.0318,0.561 ± 0.0275,0.658 ± 0.0448
GATGTA,1.358 ± 0.0117,1.425 ± 0.0112,1.34 ± 0.0458
ACCAGG,0.477 ± 0.0177,0.564 ± 0.0161,0.658 ± 0.055
CACTAC,0.801 ± 0.0178,0.9075 ± 0.0089,0.938 ± 0.0237

Sequence,binding signal (SALL4 ZFC4 WT (HT-SELEX)) [fold-change vs cycle 0],binding signal [1] [fold-change vs cycle 0],binding signal [2] [fold-change vs cycle 0]
ATCTTC,1.42 ± 0.0263,1.58 ± 0.0645,1.46 ± 0.104
GTAATA,2.33 ± 0.177,2.09 ± 0.144,1.81 ± 0.189
AGAGAC,0.8 ± 0.0496,0.927 ± 0.0137,0.985 ± 0.0357
GCAACA,0.54 ± 0.0464,0.629 ± 0.0238,0.72 ± 0.0281
AATTCT,2.05 ± 0.0669,1.99 ± 0.104,1.8 ± 0.162
AAGAGC,0.752 ± 0.0601,0.917 ± 0.0813,1.02 ± 0.0502
AATGGA,1.38 ± 0.0388,1.47 ± 0.0617,1.39 ± 0.0841
CCTCGA,0.415 ± 0.0275,0.51 ± 0.0259,0.594 ± 0.0635
ACTGAA,1.38 ± 0.0494,1.5 ± 0.11,1.39 ± 0.103
TATCAA,2.32 ± 0.148,2 ± 0.128,1.87 ± 0.178
CCAAGA,0.78 ± 0.0182,0.888 ± 0.03,0.931 ± 0.0131
CGGAAG,0.465 ± 0.0113,0.58 ± 0.0281,0.707 ± 0.0759
AGAGGA,0.933 ± 0.0495,1.09 ± 0.0506,1.07 ± 0.0639
CGGTAA,0.676 ± 0.0195,0.74 ± 0.026,0.792 ± 0.0302
AGTTCA,1.42 ± 0.0499,1.55 ± 0.0608,1.44 ± 0.0878
GCCATA,0.544 ± 0.0118,0.556 ± 0.0265,0.681 ± 0.0554
AGCTAC,0.674 ± 0.0463,0.7802 ± 0.0018,0.874 ± 0.026
GAATTA,2.39 ± 0.113,1.95 ± 0.0992,1.75 ± 0.12
AACCAT,1.38 ± 0.0512,1.42 ± 0.0463,1.41 ± 0.0967
ATCCGG,0.352 ± 0.0195,0.41 ± 0.0188,0.52 ± 0.0559
